Screening results as filed in PubChem BioAssay.
Rango dissoc inh – inhibition of RanGTP-driven Rango-importin beta dissociation; O95149+P62826; Biochemical FRET Rango-importin beta, RanGTP-induced dissociation; Potency, µM (series often up to 46.1 µM); 340,000 compounds, 0.071% hits; further: nearly all actives have a fitted effect of over 45% in size
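Recombinant Rango FRET biosensor (EYFP–snurportin 1 IBB–cerulean CFP10) at 0.1 uM premixed with 0.25 uM importin beta in PBS, 1 mM DTT, 0.02% Tween-20, 0.1% BSA. Compound added 5 min; RanGTP-RCC1 (0.6 uM Ran, 2 mM GTP, 0.2 uM RCC1) then triggers release, read at 45 min.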
Rango-impB inh – inhibitors of Rango-importin beta complex formation; Potency, µM (highest dose often 92.2 µM); 340,000 compounds, 0.031% hits; Rango CFP/YFP FRET sensor + importin beta, 45 min; AID 540263; further: nearly all actives have a fitted effect of over 15% in size
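FRET biosensor (snurportin 1 IBB flanked by EYFP and cerulean), 50 nM, with compound 5 min, then 0.125 microM importin beta in PBS, 1 mM DTT, 0.02% Tween-20, 0.1% BSA. CFP/YFP ratio read after 45 min at room temperature; pre-read flags interference.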
D3 antag – blocks the human D3 dopamine receptor | 360,000 compounds, 2.5% hits | P35462 | max response, negative = inhibition, % | D3R cells, DiscoveRx beta-arrestin luminescence, antagonist mode; stronger effect = lower value; in the data active means max response below about -50%; inconclusive means no clear call, values can overlap the other calls
Target sequence (P35462 whole entry, looked up): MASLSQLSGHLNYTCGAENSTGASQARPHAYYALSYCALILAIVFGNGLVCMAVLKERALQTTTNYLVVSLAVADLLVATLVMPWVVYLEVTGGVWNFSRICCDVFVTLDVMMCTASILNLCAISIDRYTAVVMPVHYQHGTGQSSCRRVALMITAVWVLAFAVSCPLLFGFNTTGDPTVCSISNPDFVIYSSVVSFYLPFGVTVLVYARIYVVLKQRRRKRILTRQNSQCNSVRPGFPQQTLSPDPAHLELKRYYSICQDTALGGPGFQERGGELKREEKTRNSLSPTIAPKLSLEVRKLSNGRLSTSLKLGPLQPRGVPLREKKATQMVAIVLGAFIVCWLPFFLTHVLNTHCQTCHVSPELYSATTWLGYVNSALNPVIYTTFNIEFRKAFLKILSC
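Cells expressing the human receptor were seeded at 1500 cells/well, incubated overnight at 37 degrees C in 5% CO2, then exposed to library compounds with dopamine controls for 90 minutes at 37 degrees C before luminescent detection.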
TSG101-PTAP inh – blocks PTAP/TSG101 interaction to inhibit HIV-1 budding; AID 493005; 340,000 tested, under 10 active; Fluorescence polarization, FITC-PTAP peptide / Tsg101 binding; Potency, µM (highest dose often 115 µM), usual class: inhibitors; Q99816; active means well fitted inhibition curve with a large enough effect in the main read-out, with a control signal flat, not every such curve was filed as active; inconclusive means small, poorly fitted or top-dose-only effect, or effect the other way, or a change in a side signal; inactive means no such curve, though single readings can be large or run the other way
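Fluorescence anisotropy tracks displacement of a FITC-tagged PTAP peptide (50 nM) from the Tsg101 binding domain (10 uM), following a 20 min room-temperature incubation at pH 7.5.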
D3 ag – activates the human D3 dopamine receptor. P35462. D3R DiscoveRx beta-arrestin cells, luminescence, 90 min. max activation, %. 410,000 compounds, 0.58% hits; in the data active means max activation above about 30%
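Cells at 1500/well, incubated overnight, then treated with pinned compounds (dopamine as control) for 90 min at 37 degrees C. DiscoveRx reagent added for 30 - 60 minutes at room temperature; luminescence read.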
Mm-Cpn inhibitor – M. maripaludis TRiC chaperonin inhibition; 330,000 compounds, 0.031% hits; Potency, µM (series often up to 76.9 µM), hits mostly inhibitors; AID 504842; purified Mm-Cpn ATPase, ADP Transcreener TR-FRET; active means well fitted inhibition curve with a large enough effect; inconclusive means small, poorly fitted or top-dose-only effect; further: nearly all actives have a fitted effect of over 80% in size
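Purified archaeal Mm-CPN (25nM final) preincubated 10 min at 37degC with compound, then 10uM ATP for 30 min at 37degC; ADP measured by HTRF Transcreener TR-FRET; buffer 30 mM TRIS pH 7.4, 100mM KCl, 5mM MgCl2, 1mM DTT.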
A number is an active result. In the library only some 2.9% were active in any assay of this set; here they are far more common. Unless noted, the call rests on the fitted dose curve.

How did O=c1[nH]c(=S)n(-c2cccc(Cl)c2)c(O)c1/C=N/N1CCOCC1 do in these assays?
Rango dissoc inh: inconclusive; Rango-impB inh: inconclusive; D3 antag: inactive; TSG101-PTAP inh: inactive; D3 ag: inactive; Mm-Cpn inhibitor: inactive

Results for COc1ccccc1N1CCN(CCc2ccccc2)CC1 ?
Rango dissoc inh: inactive; Rango-impB inh: inactive; D3 antag: -104; TSG101-PTAP inh: inactive; D3 ag: inactive; Mm-Cpn inhibitor: inactive

Results for [O]=[Cr](=[O])([OH])[O][Cr](=[O])(=[O])[OH] ?
D3 ag: inactive

Results for C[C@@H]1C[C@H]2OC(=O)C3(CO3)[C@H]2[C@H](O)[C@]2(C)C(=O)C3OC3[C@@H]12 (stereo partly specified) ?
Mm-Cpn inhibitor: inactive

How did COC(=O)C1=C(c2ccc(OCc3ccccc3)cc2)C[C@@H]2CC[C@H]1N2C(=O)NCCN1CCOCC1 do in these assays?
Rango dissoc inh: inactive; Rango-impB inh: inactive; D3 antag: inactive; TSG101-PTAP inh: inactive; D3 ag: inactive; Mm-Cpn inhibitor: inactive

Results for Cc1ccc(S(=O)(=O)N(C)C[C@H]2Oc3c(NC(=O)Nc4cccc5ccccc45)cccc3C(=O)N([C@@H](C)CO)C[C@@H]2C)cc1 ?
Rango dissoc inh: inactive; Rango-impB inh: inactive; D3 antag: inactive; TSG101-PTAP inh: inactive; D3 ag: inactive; Mm-Cpn inhibitor: inactive

What do the screens show for `COC(=O)[C@]12CCC(C)(C)C[C@H]1[C@H]1C(=O)C=C3[C@@]4(C)C=C(C#N)C(=O)C(C)(C)[C@@H]4CC[C@@]3(C)[C@]1(C)CC2`?
D3 ag: inactive

Results for COc1ccccc1N1CCN(Cc2cnc(-c3ccccc3)[nH]2)CC1 ?
Rango dissoc inh: inactive; Rango-impB inh: inactive; D3 antag: -83; TSG101-PTAP inh: inactive; D3 ag: inactive; Mm-Cpn inhibitor: inactive

What do the screens show for `Cc1cc2ccccc2n1CCNC(=O)COc1ccccc1`?
Rango dissoc inh: inconclusive; Rango-impB inh: inconclusive; D3 antag: inconclusive; TSG101-PTAP inh: inactive; D3 ag: inactive; Mm-Cpn inhibitor: inactive

How did CCCCCc1cc(O)c2c(c1)OC(C)(C)c1ccc(C)cc1-2 do in these assays?
D3 ag: inactive

What do the screens show for `O=C1C[C@@H]2OCC=C3CN4CC[C@]56c7ccccc7N1[C@H]5[C@H]2[C@H]3C[C@H]46`?
D3 ag: inactive

What do the screens show for `CC1=C/C(=N\NC(=S)NCCc2ccccc2)CC(C)(C)C1`?
Rango dissoc inh: inactive; Rango-impB inh: inconclusive; D3 antag: inactive; TSG101-PTAP inh: inactive; D3 ag: inactive; Mm-Cpn inhibitor: inactive

How did Cc1ccc(CN2CCCC(C(=O)c3sccc3C)C2)o1 (stereo unspecified) do in these assays?
Rango dissoc inh: inactive; Rango-impB inh: inactive; D3 antag: -52; TSG101-PTAP inh: inactive; D3 ag: inactive; Mm-Cpn inhibitor: inactive

Results for Cc1ccc(N2CCN(CCc3ccccc3)CC2)cc1 ?
Rango dissoc inh: inactive; Rango-impB inh: inactive; D3 antag: -66; TSG101-PTAP inh: inactive; D3 ag: inactive; Mm-Cpn inhibitor: inactive

What do the screens show for `c1ccc2c(N3CCNCC3)nsc2c1`?
Rango dissoc inh: inactive; Rango-impB inh: inactive; D3 antag: -70; TSG101-PTAP inh: inactive; D3 ag: inactive; Mm-Cpn inhibitor: inactive

Results for CC1(C)S[C@@H]2[C@H](N3C(=O)C(c4ccccc4)NC3(C)C)C(=O)N2[C@H]1C(=O)O (stereo partly specified) ?
D3 ag: inactive

What do the screens show for `CC(=O)[C@@]1(O)CC[C@H]2[C@@H]3CCC4=CC(=O)CC[C@]4(C)C3(F)[C@@H](O)C[C@@]21C` (stereo partly specified)?
D3 ag: inactive

Results for COC(=O)C1=C(c2ccc(OCc3ccccc3)cc2)C[C@@H]2CC[C@H]1N2C(=O)NC1CCN(Cc2ccccc2)CC1 ?
Rango dissoc inh: inactive; Rango-impB inh: inactive; D3 antag: -94; TSG101-PTAP inh: inactive; D3 ag: inactive; Mm-Cpn inhibitor: inactive

Results for c1ccc2oc(N3CCNCC3)nc2c1 ?
Rango dissoc inh: inactive; Rango-impB inh: inactive; D3 antag: inactive; TSG101-PTAP inh: inactive; D3 ag: inactive; Mm-Cpn inhibitor: inactive

Results for Cc1ccc(CN2C3CCCC2CC(NC(=O)Nc2cccc(F)c2)C3)cc1 (stereo unspecified) ?
Rango dissoc inh: inactive; Rango-impB inh: inactive; D3 antag: -99; TSG101-PTAP inh: inactive; D3 ag: inactive; Mm-Cpn inhibitor: inactive

What do the screens show for `O=C(C[C@@H]1NCCC[C@H]1O)Cn1cnc2cc(Br)c(Cl)cc2c1=O`?
D3 ag: inactive

Results for Cc1c(S(=O)(=O)Nc2cccc(Cl)c2)c(=O)n(C)c(=O)n1C ?
Rango dissoc inh: inactive; Rango-impB inh: inconclusive; D3 antag: inactive; TSG101-PTAP inh: inactive; D3 ag: inactive; Mm-Cpn inhibitor: inactive

Results for Cc1ccccc1CN1CCN(Cc2ccccc2)CC1 ?
Rango dissoc inh: inactive; Rango-impB inh: inactive; D3 antag: inconclusive; TSG101-PTAP inh: inactive; D3 ag: inactive; Mm-Cpn inhibitor: inactive

Results for CC1CN(CCc2ccccc2)CC(C)O1 (stereo unspecified) ?
Rango dissoc inh: inactive; Rango-impB inh: inactive; D3 antag: inactive; TSG101-PTAP inh: inactive; D3 ag: inactive; Mm-Cpn inhibitor: inactive

What do the screens show for `Cc1ccsc1C(=O)C1CCCN(Cc2cnc(N3CCCC3)s2)C1` (stereo unspecified)?
Rango dissoc inh: inactive; Rango-impB inh: inactive; D3 antag: -79; TSG101-PTAP inh: inactive; D3 ag: inactive; Mm-Cpn inhibitor: inactive

What do the screens show for `Cc1cccc(N2CCN(CCc3ccccc3)CC2)c1C`?
Rango dissoc inh: inactive; Rango-impB inh: inactive; D3 antag: -68; TSG101-PTAP inh: inactive; D3 ag: inactive; Mm-Cpn inhibitor: inactive

What do the screens show for `C[C@H]1O[C@H]1P(=O)(O)O`?
Rango dissoc inh: inactive; Rango-impB inh: inactive; D3 antag: inactive; TSG101-PTAP inh: inactive; D3 ag: inactive; Mm-Cpn inhibitor: inactive

Results for NC(N)=Nc1ccc2[nH]c3c(c2c1)C[C@@]1(O)[C@H]2Cc4ccc(O)c5c4[C@@]1(CCN2CC1CC1)[C@H]3O5 ?
Rango dissoc inh: inactive; Rango-impB inh: inactive; D3 antag: -61; TSG101-PTAP inh: inactive; D3 ag: inactive; Mm-Cpn inhibitor: inconclusive

How did NC(=O)c1ccc(OCCC(O)N2CC=C(c3ccc(F)cc3)CC2)cc1 (stereo unspecified) do in these assays?
Rango dissoc inh: inactive; Rango-impB inh: inactive; D3 antag: -57; TSG101-PTAP inh: inactive; D3 ag: inactive; Mm-Cpn inhibitor: inactive

How did C=C1C(=O)O[C@@H]2C[C@@H](C)[C@@H]3C=CC(=O)[C@@]3(C)[C@@H](O)[C@H]12 do in these assays?
Rango dissoc inh: inactive; Rango-impB inh: inconclusive; D3 antag: -102; TSG101-PTAP inh: inactive; D3 ag: inactive; Mm-Cpn inhibitor: inactive
